# From PubChem
# Mtb FBA inh – Mtb fructose-bisphosphate aldolase inhibition; inhibition, % at 1 µM; purified M. tuberculosis FBA, fluorescence read-out; hit rate 2.3% among 360,000; AID 588726; in the data active = inhibition above about 27%;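 note: 0% = vehicle and 100% = reference inhibitor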
# Target sequence (P9WQA3 whole entry, looked up): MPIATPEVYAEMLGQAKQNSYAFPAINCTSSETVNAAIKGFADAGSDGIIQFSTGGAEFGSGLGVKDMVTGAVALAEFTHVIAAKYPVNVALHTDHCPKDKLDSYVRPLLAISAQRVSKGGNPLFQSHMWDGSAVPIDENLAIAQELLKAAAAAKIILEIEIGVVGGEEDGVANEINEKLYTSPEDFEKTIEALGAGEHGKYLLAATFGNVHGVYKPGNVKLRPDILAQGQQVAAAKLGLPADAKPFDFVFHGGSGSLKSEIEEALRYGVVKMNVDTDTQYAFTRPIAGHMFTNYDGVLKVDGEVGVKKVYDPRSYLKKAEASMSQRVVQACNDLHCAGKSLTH
# GDH-TPI counter – GDH-TPI coupled enzyme inhibition counter-screen; inhibition, % at 4.8 µM; hit rate 1.2% among 360,000; GDH-TPI coupled enzyme counterscreen, NADH absorbance; in the data active = inhibition above about 30%;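 note: 0% = DMSO wells and 100% = wells lacking the enzyme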
# Mtb bLac sens – beta-lactam sensitization of Mtb H37Rv; M. tuberculosis H37Rv growth with meropenem, percent inhibition; inhibition, % at 25 µM; hit rate 0.27% among 330,000; call rule not given here;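 note: growth measured after seven days incubation then overnight dye step; 0% = bacteria only wells and 100% = bacteria with antibiotic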
# Rv3671c protease – inhibits the M. tuberculosis serine protease Rv3671c. P9WHR9. inhibition, % at 5.96 µM. hit rate 0.048% among 320,000. AID 2606; in the data active = inhibition above about 38%;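 note: extracellular domain of Rv3671c used as enzyme; 0% = enzyme with DMSO and 100% = no enzyme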
# UGM FP inh – inhibitors of M. tuberculosis UDP-galactopyranose mutase | P9WIQ1 | purified UGM, fluorescence polarization probe displacement | inhibition, % at 10 µM | hit rate 0.06% among 320,000 | AID 504406; in the data active = inhibition above about 10%, passing the limit was not always enough; inconclusive = no clear call, values can overlap the other calls
# FadD28 binding – M. tuberculosis FadD28 bisubstrate binding inhibition; FadD28 bisubstrate probe binding, fluorescence polarization; inhibition, % at 12.5 µM; hit rate 0.22% among 360,000; in the data active = inhibition above about 8.5%, passing the limit was not always enough; inconclusive = no clear call, values can overlap the other calls
# * marks the source's active call; other numbers are inactive results; u = inconclusive; x = no result shown; + = active, no number. Only some compounds are listed: those with a hit (about 3.7% of all), similar ones and a draw of the others.
SMILES,Mtb FBA inh,GDH-TPI counter,Mtb bLac sens,Rv3671c protease,UGM FP inh,FadD28 binding
Cc1nc(Cl)cc(N/N=C/c2ccc(O)cc2)n1,-0.9,35.4*,-1.2,-0.1,0.3,0.5
CCN(CC)c1ccc(/C=N/NC(=O)c2cccc(N3CCCC3=O)c2)cc1,-1.5,31.0*,-3.9,3.7,2.7,1.8
CCOc1cccc2cc(-c3csc(NC(=O)CCC(=O)NCCCN4CCC(C)CC4)n3)c(=O)oc12,x,x,-4.2,-8.2,1.0,x
COc1ccc(OCCNC(=O)c2ccc3nc(C)c(N(C)C(=O)CCc4ccccc4)n3c2)cc1,-2.9,1.3,x,x,x,-4.0
CCc1ccc(NC(=O)C(C)OC(=O)CC(NC(C)=O)c2ccccc2)cc1 (configuration not stated),1.9,-6.0,3.4,7.5,-1.3,-1.7
CN(CC(=O)NC(=O)NC1CCCCC1)CC(=O)Nc1ccccc1C(F)(F)F,-3.1,7.1,x,x,x,-3.3
COc1ccccc1NC(=O)Nc1ccccc1C#N,9.5,-0.5,-7.0,-1.5,3.6,-1.3
Cc1cc(C(=O)N/N=C/c2cccn2C)no1,-0.4,31.0*,2.8,-0.3,1.1,-1.3
CCOc1cc(C(=O)N2CCN(c3ccc(C(C)=O)cc3)CC2)cc(OCC)c1OCC,1.3,31.2*,99.2,-1.3,-3.1,-1.4
Cc1cc(OCC(=O)C(C)(C)C)c2c(C)c(C)c(=O)oc2c1,48.6*,5.1,-3.8,-5.5,-2.2,-1.9
C/C(=N\NP(=S)(c1ccccc1)c1ccccc1)c1ccc(O)cc1O,-3.0,32.5*,-3.2,-7.2,-0.9,-2.1
N#C/C(=C\c1cccnc1)C(=O)Nc1ccccc1[N+](=O)[O-],1.9,4.1,-5.3,2.0,-2.0,0.4
O=C(Cn1ncc2ccccc2c1=O)Nc1cccc(C(F)(F)F)c1,4.1,15.0,x,x,x,0.1
CC(=O)Nc1ccc(NC(=O)CN(c2cc(Cl)ccc2Cl)S(C)(=O)=O)cc1,5.1,0.3,-6.9,5.6,-2.4,-1.2
Cc1cc(=O)oc2cc(OCC(=O)N3CC[C@@]4(O)CCCC[C@H]4C3)ccc12,24.5,23.5,-0.9,4.3,0.0,1.5
Cn1cccc1/C=N/NC(=O)c1ccncc1,1.1,35.4*,98.8,-3.6,0.4,-0.2
CNc1cc(C)c(C#N)c2nc3ccccc3n12,+,4.5,-8.9,-7.1,1.3,0.4
COc1cc(/C=N/N=C2/C(=O)Nc3ccccc32)ccc1O,-6.9,15.5,3.1,8.7,2.0,-3.1
COc1cc(OC)c2c(-c3cccc(-c4cccc(C)c4)c3)cc(=O)oc2c1,4.3,26.4,x,x,x,0.7
C[C@H]1CN([C@@H](C)CO)C(=O)c2cc(Br)cnc2O[C@@H]1CN(C)S(=O)(=O)c1cn(C)cn1,4.4,14.4,x,x,x,-1.5
CNc1ncnc2c1ncn2[C@H]1CN(Cc2ccc(-c3ccccc3)cc2)C[C@@H](CO)O1,1.9,0.9,x,x,x,-5.3
O=[N+]([O-])c1ccc(NS(=O)(=O)N2CCOCC2)cc1,-6.3,9.9,-13.6,-7.7,-0.6,0.9
O=C(NN=Cc1ccc(F)cc1)c1ccccc1NS(=O)(=O)c1cccs1,4.7,11.2,-1.0,-2.2,0.3,-0.5
CC1(C)SC(=S)N(/N=C/c2ccccc2)C1N(O)C(=O)Nc1ccc([N+](=O)[O-])cc1 (configuration not stated),-3.3,42.1*,2.3,-37.3,2.2,-2.0
Cc1c(C=NNC(=O)c2ccc(Br)cc2)c2ccccn2c1C(=O)c1ccncc1,1.6,1.3,-6.5,-19.7,-0.6,1.2
SMILES,Mtb FBA inh,GDH-TPI counter,Mtb bLac sens,Rv3671c protease,UGM FP inh,FadD28 binding
CC(C(=O)Nc1ccc(C(=O)O)c(O)c1)N1C(=O)/C(=C\c2ccco2)SC1=S (configuration not stated),0.9,18.7,56.9,-4.7,-0.3,25.3*
Cc1nc(Cl)cc(N/N=C/c2ccc(O)cc2O)n1,0.9,59.4*,-6.2,2.5,-1.5,0.4
N#C/C(N=Nc1ccccc1O)=N\Nc1ccccc1O,-1.3,12.7,100.5,-154.8,1.7,9.4*
COc1ccc(CCN2C(=O)N[C@@H](CCC(=O)O)C2=O)cc1,3.6,5.9,-3.1,2.5,0.4,-0.4
COc1ccc(-c2cc(=O)c3ccccc3o2)cc1,+,32.4*,-5.2,-5.7,1.9,-4.6
O=C1N/C(=C\c2ccc(O)cc2)C(O)=C1C=NCc1ccccc1,-3.5,37.1*,3.0,-12.3,-0.3,-2.3
CNc1nnc(-c2ccc(N(C)C)cc2)s1,+,45.8*,2.6,-2.2,-0.7,-0.6
Cn1ncnc1SCc1cn2cccnc2n1,130.1*,8.3,0.4,-2.2,-3.2,-0.8
CC(C)(O)c1ccccc1CC[C@@H](SCC1(CC(=O)O)CC1)c1cccc(/C=C/c2ccc3ccc(Cl)cc3n2)c1,5.9,31.4*,1.9,-57.9,-3.2,-1.4
O=C(O)c1ccc2nc(-c3ccco3)c(-c3ccco3)nc2c1,-2.4,15.1,x,x,x,13.3*
COC(=O)CSC1=C(C#N)C(=O)NC(c2ccccc2)S1 (configuration not stated),-6.6,40.9*,-1.6,-3.1,0.7,-2.3
O=C1C(Cl)=C(N2CCOCC2)C(=O)N1c1ccccc1Cl,-1.2,36.0*,94.5,-16.1,1.1,-0.3
Cc1ccc(S(=O)(=O)N2CCC(C(=O)N/N=C/c3cccn3C)CC2)cc1,-1.2,15.3,-5.1,-3.0,-0.4,-0.9
Cc1cc(=O)oc2cc3c(cc12)OCCN3,+,18.2,-4.1,-8.6,3.2,0.7
O=C(/C=C/c1ccc(Br)cc1)Nc1ccc(S(=O)(=O)Nc2ncccn2)cc1,5.1,7.5,0.5,-15.5,0.2,0.1
Nc1c(C(=O)c2ccccc2)oc2ccc([N+](=O)[O-])cc12,3.3,33.5*,-2.0,-1.3,-2.2,-0.9
CCC(C)/C=C/C1=CC2=C(Cl)C(=O)C3(C)OC(=O)C(C(=O)C(C)C(C)O)C3C2=CO1 (configuration not stated),2.4,-3.9,-2.5,7.5,-2.1,0.8
Cc1nn(CC(=O)Nc2ccc3c(c2)OCCO3)c(C)c1[N+](=O)[O-],1.6,-0.9,24.0,-3.4,1.2,-2.8
CNC(=O)/C(C#N)=C\c1cc(C)n(-c2ccc(N3CCOCC3)cc2)c1C,2.7,31.2*,2.5,5.7,-1.5,0.6
O=C(Nc1cccc(S(=O)(=O)C(F)(F)F)c1)[C@H]1C[C@H](O)[C@@H](CO)O1,0.0,-10.7,x,x,x,-2.9
CC(=O)Oc1ccc2c3c(c(=O)oc2c1C)CCCC3,+,2.0,41.0,-9.1,2.1,-0.4
CC1(C)CC(=O)/C(=N/Nc2ccc(Cl)cc2)CO1,-2.4,31.2*,91.1,-2.3,1.4,0.0
COc1cc(Cl)c(C)cc1NC(=O)c1ccccc1-n1cnnn1,-3.2,10.8,-4.9,0.1,-1.1,-4.8
Cc1cc(=O)n2[nH]c(C(=O)O)nc2n1,7.8,4.2,-7.5,0.7,2.9,-0.4
CCCCCCCCCCCCCCCC[n+]1ccccc1,0.5,3.6,x,x,x,31.8*
Cc1csc(SCC(=O)Nc2nncs2)n1,0.8,0.0,-3.0,-5.1,-2.3,-3.0
O=C(N/N=C/c1c[nH]c2ccccc12)c1cc(-c2ccc(-c3ccccc3)cc2)n[nH]1,3.0,13.4,25.5,-83.3,-1.2,-2.6
